NS1 inh: qHTS Assay for Inhibitors of Influenza NS1 Protein Function. Potency, µM (top dose mostly 46.1 µM). 270,000 tested, 0.4% active. AID 2326, 2010; calls by dose curve; also: actives are rising curves; nearly all actives have a fitted effect of over 50% in size
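A cell-based growth assay was used: compounds that relieve NS1-induced slow growth of budding yeast raise OD600. Assay medium was yeast nitrogen base with ammonium sulphate and -URA supplement, pH 6.0, with 2% galactose.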
Pf growth 96h: Primary qHTS for delayed death inhibitors of the malarial parasite plastid, 96 hour incubation | P. falciparum luciferase reporter growth, 96 h | Potency, µM (doses to about 28.7 µM), hits mostly inhibitors | 320,000 tested, 6.9% active
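Compounds incubated with erythrocytes infected by luciferase-expressing P. falciparum (2% hematocrit, 0.05% parasitemia final) for 96 hours, 37 C in 5% CO2. Growth inhibition scored as decreased luciferase luminescence.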
Cycloheximide cs: Cycloheximide Counterscreen for Small Molecule Inhibitors of Shiga Toxin | cell reporter, cycloheximide protein synthesis inhibition counterscreen | max response, % | 300,000 tested, 12% active; in the data active = max response mostly above about 13%, no sharp cut-off; inactive = mostly below about 14%; also: read at 38.3 µM for the half of the compounds with a filed dose
Shiga toxin inh: A qHTS for Small Molecule Inhibitors of Shiga Toxin. 290,000 tested, 9.2% active. inhibition, % at 38.7 µM. Vero cells, Shiga toxin protein synthesis inhibition reporter; in the data active = inhibition mostly above about 28%, no sharp cut-off; inactive = mostly below about 43%
Pf growth 48h: Primary qHTS for delayed death inhibitors of the malarial parasite plastid, 48 hour incubation; 310,000 tested, 5.9% active; Potency, µM (doses to about 28.7 µM), most hits filed as inhibitors; P. falciparum luciferase growth in erythrocytes, 48 h
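A one-generation exposure of luciferase-tagged malaria parasites in RPMI 1640/Albumax erythrocyte culture, 37 C and 5% CO2. Inhibition is inferred from decreased luminescence after adding detection reagent.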
Sm TGR block: qHTS Assay for the Inhibitors of Schistosoma Mansoni Peroxiredoxins | Schistosoma mansoni thioredoxin glutathione reductase (TGR), Q962Y6 | purified TGR, DTNB reduction, TNB absorbance 405 nm | Potency, µM (highest dose often 114 µM), usual class: inhibitors | 360,000 tested, 3% active | AID 485364, 2010; also: nearly all actives have a fitted effect of over 60% in size
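TGR 20 nM + NADPH 100 uM (dispensed conc.), cpd preinc 15 min RT; start with NADPH (500 uM addition) then DTNB (15 mM addition). Kinetic TNB absorbance, 405 nm filter. Four-parameter Hill fit across titration.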
Hits are given with their value; . = inactive; ? = inconclusive; / = not tested or not shown. The list is not random: actives were taken first. Their share in the collection is about 21%. Unless noted, calls follow the shape of the dose curve; as a rule, active = well fitted curve in the direction sought with a large enough effect; inconclusive = small, poorly fitted or top-dose-only effect, or another doubt; inactive = no such curve, though single readings can be large; an effect the other way counts as inactive or inconclusive.

SMILES | NS1 inh | Pf growth 96h | Cycloheximide cs | Shiga toxin inh | Pf growth 48h | Sm TGR block
COc1ccc(CCn2c(=O)c3cccnc3n(CC(=O)Nc3c(C)cc(C)cc3C)c2=O)cc1OC | / | / | / | / | / | .
O=c1sc(Nc2ccccc2)nc2ccsc12 | . | ? | 80.1 | 91.5 | / | .
Cc1c(C(=O)NCC2CCCO2)oc2c(Cl)cccc12 (centres undefined) | / | . | / | / | . | .
O=C1CC(Sc2ccc(Cl)cc2)C(=O)N1c1ccc2c(c1)OCCO2 (centres undefined) | . | ? | . | . | . | 4µM
c1ccc(-c2noc(-c3cccnc3)n2)nc1 | ? | / | 42 | 80 | . | .
Cc1csc(=NC(=O)c2ccccc2)n1C | . | . | 50 | 83 | . | .
COC(=O)Nc1nnc(-c2ccco2)s1 | . | . | 12 | . | . | ?
Cc1c(C(=O)NCc2cccc(Cl)c2)sc2nc3n(c(=O)c12)CCCC3 | / | / | / | / | / | 14µM
S=C(NCc1ccc(Cl)cc1)Nc1ccccc1 | ? | . | . | . | . | ?
O=C(NC(=S)Nc1ccc(Cc2ccncc2)cc1)c1ccccc1 | . | ? | 37 | . | . | .
COc1cc(NC(C)=O)ccc1NC(=O)c1cc2ccccc2o1 | . | 12µM | 16 | . | . | .
CCN1C(=O)c2ccc(C(=O)Nc3ncc(C)s3)cc2C1=O | . | . | 51 | 56 | . | .
CCOc1ccc(C(NC(=O)c2ccco2)c2ccc(OC)c(OC)c2)cc1 (centres undefined) | . | / | . | . | . | .
CCOC(=O)C1CCN(C(=O)c2ccccc2NS(=O)(=O)c2ccc(F)cc2)CC1 | . | . | . | . | . | .
O=C(Cc1cnn(-c2ccccc2)c1)c1ccc(O)c(O)c1O | . | . | 17 | . | / | ?
CCOC(=O)C1=C(C)Nc2nnnn2C1c1ccc(OC)c(Br)c1 (centres undefined) | . | 12µM | . | . | ? | .
O=C(CN1C(=O)CCSc2ccccc21)Nc1ccccc1F | / | / | / | / | / | .
Cc1cccc(NC(=O)c2ccc(CNS(=O)(=O)c3ccc4c(c3)C(C)(C)C(=O)N4C)cc2)c1 | / | / | / | / | / | .
COc1ccccc1N1CCN(C(=O)c2cc(-c3ccccc3)on2)CC1 | . | . | . | . | . | .
O=C(O)CNC(=O)/C(=C\c1ccc2c(c1)OCO2)NC(=O)c1ccc(Br)cc1 | / | ? | . | . | . | .
COc1ccc2c(CNCc3cccs3)c(C(=O)O)n(Cc3ccc(C)cc3)c2c1 | / | / | / | / | / | .
CCc1cccc(C)c1NC(=O)CSc1nc2ccccc2nc1N1CCOCC1 | / | / | / | / | / | .
CCOC(=O)c1cc(CC)sc1NC(=O)COC(=O)C1CCC1 | . | . | . | . | . | .
COCCN=c1scc(-c2cccs2)n1/N=C(\C)c1ccco1 | / | ? | 83 | 124 | . | ?
COC(=O)c1cccc(C23CC4(C2)[C@H](CN(C)[C@@H]4c2ccccc2)C3c2ccccc2)c1 (some centres undefined) | . | ? | . | . | 11.7µM | ?
SMILES | NS1 inh | Pf growth 96h | Cycloheximide cs | Shiga toxin inh | Pf growth 48h | Sm TGR block
COc1ccc([N+](=O)[O-])cc1NC(=O)c1ccc(N2C(=O)CCC2=O)cc1 | . | . | . | . | . | .
COc1ccc(CC(=O)NCCc2sc(-c3cccc(F)c3)nc2C)cc1 | / | / | / | / | / | .
Fc1ccccc1N1CCN(c2ncc3c(n2)CCN(Cc2cc(Br)cs2)C3)CC1 | / | / | / | / | / | .
FC(F)(F)c1ccc(Oc2ccc3ccccc3c2Br)nc1 | . | 2.94µM | . | . | ? | .
CCOC(=O)c1c(NC(C)=O)sc2c(OCC(O)CN(CC)CC)c(Br)ccc12 (centres undefined) | / | 7.4µM | . | . | . | .
CC(=O)N1CCN(c2ccc(NC(=S)NC(=O)c3ccc(C)c([N+](=O)[O-])c3)cc2)CC1 | . | . | . | . | . | 11µM
CC(C(=O)NCCC1=CCCCC1)N1C(=O)c2ccccc2C1=O (centres undefined) | . | 5.86µM | . | . | . | .
O=C(Nc1ccc(C(=O)O)cc1)/C(=C\c1ccc2c(c1)OCO2)NC(=O)c1ccc(Br)cc1 | . | . | 39 | . | . | /
O=C(N/N=C/c1ccco1)c1ccc(NC(=O)c2ccc(Cl)cc2)cc1 | . | . | . | . | . | .
Cc1cc(C)cc(C(=O)NC(=S)Nc2ccc(Cc3ccncc3)cc2)c1 | . | . | . | . | ? | .
COc1cc(/C=N/NC(=O)c2ccncc2)ccc1OCc1cnc(Cl)s1 | . | . | . | . | . | /
CC1=C(C(=O)OC2CCCCC2)C(c2cccnc2)n2nnnc2N1 (centres undefined) | ? | . | . | . | . | .
CN(C)c1ccc(NC(=O)CC(NCc2ccccn2)C(=O)O)cc1 (centres undefined) | . | . | . | . | . | .
Oc1ccc(/C=N/N2CCCCC2)c(O)c1O | . | . | . | . | . | 35.5µM
COc1cccc(-n2cc(C(=O)NC(C)C)c3ccccc3c2=O)c1 | . | 1.3µM | . | . | . | .
CCOC(=O)c1ccc(N2Cc3ccccc3C2)cc1O | . | . | 46 | 65 | 4.1µM | .
CCC(C(=O)Nc1ccc(C)c(C)c1)n1c(=O)c(C(F)(F)F)nc2ccccc21 (centres undefined) | / | / | / | / | / | .
N[C@@H](CNO)C(=O)O | . | / | / | / | / | /
CC(C)(C)c1ccc(C(=O)NCC(c2cccs2)S(=O)(=O)c2ccc(F)cc2)cc1 (centres undefined) | / | / | / | / | / | .
C[C@@H](CO)[C@H](/C=C/c1ccccc1)CCO[Si](c1ccccc1)(c1ccccc1)C(C)(C)C | / | / | . | . | / | /
CCc1ccc2c(c1)N(C[C@H](C)CN(C)C)c1ccccc1S2 | . | 15µM | / | / | 17µM | /
CCOc1ccccc1CNC(=O)C1CCN(c2nc3ccccc3nc2C(F)(F)F)CC1 | / | / | / | / | / | .
Cc1cccc(N/N=C2/COC(C)(C)CC2=O)c1 | . | . | 78 | 133 | . | .
COc1ccc(-c2noc(C)c2-c2ccc3ccccc3n2)c(O)c1 | . | 14.7µM | . | . | 11.7µM | .
CCCc1[nH]nc2c1C(c1ccc(OCCN3CCOCC3)c(OCC)c1)C(C#N)=C(N)O2 (centres undefined) | . | . | . | . | . | .
SMILES | NS1 inh | Pf growth 96h | Cycloheximide cs | Shiga toxin inh | Pf growth 48h | Sm TGR block
O=C1c2ccccc2NC(c2ccncc2)N1c1ccccn1 (centres undefined) | . | / | . | . | . | .
COc1ccc(-c2nnn(Cc3ccccc3)n2)cc1 | . | 13µM | 44 | 86 | . | .
Cc1ccc(NC(=O)Cn2cccc2)c(Br)c1 | . | / | . | 44.5 | . | ?
COc1ccc(NC(=O)c2c(NCc3ccc(C)o3)sc3c2CCCCC3)c(OC)c1 | / | / | / | / | / | 2.82µM
COCCCn1c(SCC(=O)N2CCOCC2)nnc1-c1ccco1 | . | . | . | . | ? | .
CCOCCCNC(=O)c1ccc2c(c1)NC(=O)C(CS(=O)(=O)Cc1ccc(F)cc1Cl)N2 (centres undefined) | / | / | / | / | / | .
O=C(N/N=C/c1cccc([N+](=O)[O-])c1)c1cccc(Br)c1 | / | . | 22 | . | . | .
COc1cc(OC)cc(OC(=O)C2CCN(C3=NS(=O)(=O)c4ccccc43)CC2)c1 | / | . | / | / | . | .

Screening data from PubChem.
